# DAX1 inh-1 – inhibitors of human orphan nuclear receptor DAX1 (NR0B1). inhibition, % at 6.75 µM. P51843. 340,000 tested, 0.99% active. HEK293 Gal4-DAX1 luciferase reporter, luminescence;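 active = inhibition above the mean over all tested compounds plus 3 SD, cut at about 4.2% in these data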;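 also: 0% = DAX1-transfected cells with DMSO and 100% = empty-vector control cells with DMSO; inhibition shows as a rise in luminescence from relieved DAX1 repression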
# hcDAF12 agonist – activators of H. contortus DAF-12 nuclear receptor | HEK293 hcDAF-12 lit1-tk-luc reporter, luminescence; 0% DMSO, 100% Δ7-dafachronic acid | activation, % at 6.8 µM | 370,000 tested, 1.4% active | AID 652067;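 active = activation above the mean of all tested compounds plus 3 SD, cut at about 5.5% in these data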;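 also: 100% = response to 3 µM Δ7-dafachronic acid high control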
# DAX1 inh-2 – DAX1 (NR0B1) inhibition, primary screen | 370,000 tested, 1.1% active | AID 652010 | HEK293T StAR-luciferase reporter, SF-1/DAX-1 repression relief | inhibition, % at 6.8 µM;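 active = inhibition above the mean over all tested compounds plus 3 SD, cut at about 3.6% in these data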;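 also: 0% = DAX-1 cells with DMSO and 100% = cells lacking DAX-1 with DMSO; higher inhibition means more luminescence from relief of DAX-1 repression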
# hgDAF-12 ag – agonists of H. glycines DAF-12 nuclear receptor | AID 687014 | HEK293 GAL4-hgDAF12 UAS-luciferase reporter, agonist luminescence; normalized to butyrate control | 370,000 tested, 1.8% active | activation, % at 6.8 µM;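 active = activation above a cutoff set at the mean of all screened compounds plus 3 SD, cut at about 10% in these data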;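 also: 0% = DMSO wells and 100% = sodium butyrate wells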
# ssDAF-12 act – activators of S. stercoralis DAF-12 nuclear receptor. activation, % at 6.8 µM. HEK293 ssDAF-12/GRIP1 lit1-tk-luc reporter, luminescence; % of 3 µM dafachronic acid response. AID 652126. 370,000 tested, 1% active;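 active = activation above the mean over all tested compounds plus 3 SD, cut at about 0.9% in these data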;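 also: 0% = DMSO-only wells and 100% = 3 µM delta7-dafachronic acid wells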
# DAX1 inh confirm – confirmation of human DAX1 (NR0B1) inhibitors; shares compounds with DAX1 inh-2; HEK293T StAR-promoter luciferase reporter, SF-1/DAX-1 repression; inhibition, % at 6.8 µM; 2,400 tested, 87% active;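 active = inhibition above the average of every tested compound plus 3 SD, cut at about 3.8% in these data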;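 also: 0% = DAX-1 cells with DMSO and 100% = no DAX-1 control cells with DMSO; active compounds raise luminescence by relieving repression of the StAR reporter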
# Target sequence (P51843 whole entry, looked up): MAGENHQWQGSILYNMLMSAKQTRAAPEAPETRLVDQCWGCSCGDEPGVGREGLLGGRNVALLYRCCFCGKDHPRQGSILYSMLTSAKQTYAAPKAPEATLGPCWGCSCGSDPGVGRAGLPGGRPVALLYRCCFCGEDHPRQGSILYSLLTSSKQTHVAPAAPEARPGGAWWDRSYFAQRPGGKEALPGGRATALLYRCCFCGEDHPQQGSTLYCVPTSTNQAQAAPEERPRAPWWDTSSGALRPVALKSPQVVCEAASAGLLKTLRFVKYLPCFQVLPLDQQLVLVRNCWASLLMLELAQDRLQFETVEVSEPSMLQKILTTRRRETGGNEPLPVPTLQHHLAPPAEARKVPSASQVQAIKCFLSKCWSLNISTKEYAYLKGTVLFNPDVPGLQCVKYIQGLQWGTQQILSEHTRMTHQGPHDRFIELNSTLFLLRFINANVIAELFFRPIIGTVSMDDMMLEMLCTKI
# SF1 mutant ctr – counter-screen for DAX1 inhibitors: nonselective inhibitors with SF-1 AF2 mutant; shares compounds with DAX1 inh-2; inhibition, % at 6.8 µM; AID 652136; HEK293 StAR-luciferase, luminescence; 2,400 tested, 78% active;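 active = inhibition above the mean of all tested compounds plus 3 SD, cut at about 3% in these data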;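 also: 0% = DAX-1 transfected cells with DMSO and 100% = cells without DAX-1 with DMSO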
# LXRb hcDAF ctr – LXR-beta agonism as hcDAF-12 counter-screen; shares compounds with hcDAF12 agonist; HEK293 Gal4-LXR tk-luc reporter, luminescence, 24 h; normalized: DMSO 0%, positive control 100%; activation, % at 6.8 µM; 3,400 tested, under 10 active; AID 743027;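 active = mean percent activation of the reporter above a cutoff set as the average over tested compounds plus their standard deviation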
# hcDAF12 conf – hcDAF-12 agonism, confirmation assay | 3,400 tested, 61% active | HEK293 hcDAF-12 lit1-tk-luc reporter, luminescence; % of Δ7-dafachronic acid response | AID 743032 | activation, % at 6.8 µM | shares compounds with hcDAF12 agonist;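 active = mean activation across triplicate tests above the threshold derived from the earlier primary screen, cut at about 5.5% in these data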;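 also: 0% = DMSO only wells and 100% = 3 µM Δ7-dafachronic acid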
# hgDAF12 ag – hgDAF-12 agonism, confirmation assay; shares compounds with hgDAF-12 ag; HEK293 GAL4-hgDAF12 luciferase reporter, agonist mode; percent of butyrate response; activation, % at 6.8 µM; 3,300 tested, 80% active;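 active = mean activation over triplicate wells above the hit cutoff derived from the earlier primary screen, cut at about 11% in these data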;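 also: 0% = DMSO low control and 100% = 2 mM sodium butyrate high control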
# LXR ag 2 – counter-screen for DAF-12 agonists: agonists of human LXR-beta; HEK293 Gal4-LXR luciferase reporter, 24 h; 3,300 tested, under 10 active; AID 743051; activation, % at 6.8 µM; shares compounds with hgDAF-12 ag;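 active = mean activation of the triplicate above a set limit carried over from the primary screen, none filed active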
# * = called active by the depositor; . = no result given. Sampled rows, rich in hits. Any-hit rate of the full collection: about 4.1%.
SMILES,DAX1 inh-1,hcDAF12 agonist,DAX1 inh-2,hgDAF-12 ag,ssDAF-12 act,DAX1 inh confirm,SF1 mutant ctr,hgDAF12 ag,LXR ag 2,others
O=C(/C=C\Nc1ccc2c(c1)OCO2)c1cccs1,-1.0,8.3*,9.0*,16.9*,1.0*,12.1*,-0.1,12.3*,1.0,LXRb hcDAF ctr=1.8;hcDAF12 conf=10.6*
O=C(COC(=O)c1cc[n+]([O-])cc1)Nc1ccc([N+](=O)[O-])cc1C(F)(F)F,1.1,-0.1,-2.2,1.0,-1.4,.,.,.,.,
O=C(Cn1nnc2ccccc21)OCc1ccccc1,0.3,-1.5,0.2,1.8,-0.6,.,.,.,.,
CN1C(=O)[C@@]2(C3=C(CCCC3=O)OC3=C2C(=O)OC2(CCCCC2)C3)c2ccccc21,.,-0.6,0.8,-0.8,-0.9,.,.,.,.,
Cc1cc(C(=O)COC(=O)c2ccc(Cl)c(S(N)(=O)=O)c2)c(C)n1C1CC1,0.9,1.8,8.0*,13.8*,0.2,8.3*,5.4*,15.1*,0.5,
Cc1ccc(/C=C/c2nc3ccccc3c(=O)[nH]2)cc1,-0.2,8.7*,5.8*,16.3*,1.5*,13.5*,4.2*,17.9*,1.2,LXRb hcDAF ctr=1.9;hcDAF12 conf=9.4*
O=C(Nc1ccc(CN2CCCCC2)cc1)Nc1ccccc1Cl,3.0,1.0,0.6,7.2,-0.8,.,.,.,.,
COCCCN=Cc1c(C)[nH]n(-c2ccc(Br)c(C)c2)c1=O,0.1,7.6*,7.0*,17.6*,0.6,16.0*,5.2*,9.6,1.2,LXRb hcDAF ctr=1.7;hcDAF12 conf=11.2*
COC(=O)Cc1ccc2sc(-c3ccccc3)nc2c1,-0.5,13.1*,5.9*,21.2*,1.0*,13.1*,8.6*,17.3*,0.9,LXRb hcDAF ctr=2.0;hcDAF12 conf=10.6*
O=C(Nc1ccc2c(c1)CCC2)Nc1ccccc1Cl,0.6,3.2,8.8*,13.7*,0.3,9.8*,7.8*,21.6*,1.1,
O=C(Nc1ccc2c(c1)OCO2)C(=O)c1c[nH]c2ccccc12,1.9,9.3*,17.9*,13.5*,0.8,16.7*,6.5*,18.7*,1.1,
COc1ccc(-c2cc(=NC(CC(C)C)C(=O)O)c3cc(C)ccc3o2)cc1 (centres undefined),2.6,5.3,5.2*,16.8*,0.6,4.5*,5.2*,10.0,0.5,
CCOC(=O)c1sc(=NC(=O)c2ccccc2)n(C)c1C,2.9,15.7*,4.6*,13.3*,2.2*,14.9*,9.6*,18.0*,0.9,LXRb hcDAF ctr=1.3;hcDAF12 conf=14.1*
CN(C)/C=N/NC(=O)c1ccc(Cl)cc1,.,-1.0,-0.1,2.0,-1.6,.,.,.,.,
CCCOc1ccc(C(=O)Nc2cccnc2)cc1,-0.3,-1.5,0.0,-0.2,-1.4,.,.,.,.,
Cc1nc2c(C#N)cnn2c2c1CCN2CC1CCCO1 (centres undefined),0.9,-0.6,0.1,0.4,-1.9,.,.,.,.,
Cc1cccc(C)c1C(OCCN(C)C)C1CCCCC1 (centres undefined),0.1,1.6,0.2,-1.8,-1.2,.,.,.,.,
COc1ccc(N=C2C(=Nc3ccc(OC)cc3)N(c3ccccc3)C(=S)N2C(=O)c2ccc(Cl)cc2)cc1,-0.5,4.5,4.5*,15.0*,-0.3,6.0*,5.8*,18.3*,0.8,

# Compound activity: PubChem, The Scripps Research Institute Molecular Screening Center
